Measured values as given in PubChem BioAssay (NCI).
The panel holds about 79,000 compounds, 15% with a hit somewhere; the sample as a whole holds those more often. The source made the active and inactive calls. Cut-off read from the data, not from the text of the source: active = growth inhibition above about 70%; inactive = the rest.

Experiment: NCI Yeast Anticancer Drug Screen. Data for the mec2-1 strain (AID 157)
Conditions: S. cerevisiae mec2-1 strain, at 50.0 µM, stronger effect = higher value
In short: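 Growth inhibition is read against vehicle-treated controls after compound exposure of the mec2-1 yeast strain, which is defective in DNA damage repair or cell cycle control.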

| Structure (SMILES) | growth inhibition |
| --- | --- |
| Cc1ccccc1C(=O)NNC(=O)c1ccc2ccccc2c1 | -9.1% (inactive) |
| CCc1c(C)c2cc(N)ccc2[nH]c1=O | 24.1% (inactive) |
| Cc1ccccc1OCC1COCN(C(C)(C)CO)CO1 (stereo not given) | -4.5% (inactive) |
| CC(Br)C(=O)Nc1ccc(C(=O)O)c(O)c1 (stereo not given) | -32.8% (inactive) |
| c1ccc(C(Sc2c[nH]c3ccccc23)(c2ccccc2)c2ccccc2)cc1 (tested in a mixture with another compound) | -11.7% (inactive) |
| CN1CCC2(CC1)C(=O)N(Cc1ccccc1)C(=O)C2c1ccccc1 (stereo not given) | -6.95% (inactive) |
| COC(=O)CC/C=N/NC(N)=O | 4.5% (inactive) |
| NNc1ccc([N+](=O)[O-])c2[nH][nH]c(=O)c12 | 6.5% (inactive) |
| CC(=O)Oc1cc(OC(C)=O)c(OC(C)=O)c2c1CCCC2 | 14.8% (inactive) |
| CCOC(=O)C1=C(C)OC(C)(OC(C)=O)C1=O (stereo not given) | -1.9% (inactive) |
| CN(CCO)CC(O)Cn1cnc2ncnc(N)c21 (stereo not given) | 12% (inactive) |
| NC(=O)C1CC(O)CC(C(N)=O)O1 (stereo not given) | 8.3% (inactive) |
| NC1=NN(S(=O)(=O)c2ccc(Cl)cc2)CC1 | -6.25% (inactive) |
| O=C(/C=C/CBr)NC(Cc1ccccc1)C(=O)O (stereo not given) | -8.6% (inactive) |
| CC1OC2=N[C@@H]1C(=O)N[C@@H](C(C)C)C1=N[C@H](C(=O)N[C@@H](C(C)C)C3=N[C@H](C(=O)N[C@@H](C(C)C)C4=N[C@H](C(=O)N[C@H]2C(C)C)C(C)O4)C(C)O3)C(C)O1 (stereo not given in full) | 3.55% (inactive) |
| c1ccc2c(C3=NCCO3)cccc2c1 | 9.7% (inactive) |
| CC(C)(C)C(=O)c1ccc(-c2ccccc2)cc1 | -5.55% (inactive) |
| COC1C(C(=O)O)=CC=CC1OC(C)=O (stereo not given) | -5.45% (inactive) |
| CCCC(O)CNCC1CCC2CCc3cccc1c32 (stereo not given) | 5.8% (inactive) |
| CCCCn1cnc2c(SCc3ccc(Cl)cc3Cl)nc(N)nc21 | 25.2% (inactive) |

| Structure (SMILES) | growth inhibition |
| --- | --- |
| Cc1ccc2c(c1)SCc1c-2[nH]c2ccccc12 | 95.3% (active) |
| COC(=O)c1cncn1C1CC1 | -7.1% (inactive) |
| COC(=O)C1C(=O)C2OC1C1OC(C)(C)OC21 (stereo not given) | -12.1% (inactive) |
| CC(C)(Oc1ccc(Cl)cc1)C(=O)NC1CC(C)(C)N(O)C(C)(C)C1 | 4.95% (inactive) |
| COC1C(O)CC(OC2CC(OC3CC(O[C@@H]4C(=O)c5c(cc6cc(OC7CC(OC8CC(O)C(O)C(C)O8)C(O)C(C)O7)c(C)c(O)c6c5O)C[C@H]4[C@H](OC)C(=O)[C@@H](O)[C@@H](C)O)OC(C)C3O)OC(C)C2O)OC1C (stereo not given in full) | 28.9% (inactive) |
| O=CNCC1(c2ccccc2)CCN(Cc2ccccc2)CC1 | -23.8% (inactive) |
| O=C(NCCCl)NCC1CCCO1 (stereo not given) | -1.25% (inactive) |
| O=C(O)c1ccc(F)cc1C(=O)O | 6% (inactive) |
| O=C1CCc2ccccc21 | -10.5% (inactive) |
| Nc1nc(N)c2nnsc2n1 | -5.05% (inactive) |
| O=C(NNC(=S)Nc1ccc(S(=O)(=O)N2CCCCC2)cc1)c1ccncc1 | 11.1% (inactive) |
| Cn1c(=O)oc2cc([N+](=O)[O-])c(Cl)cc21 | 4.25% (inactive) |
| CCOC(=O)c1ccc(NC(=O)CNC2CCCCC2)cc1 | -8.7% (inactive) |
| Nc1ccc(N=Nc2ccccc2)c(N)c1 | 19.6% (inactive) |
| COc1ccc(C(SCC(N)C(=O)O)(c2ccccc2)c2ccccc2)cc1 (stereo not given) | -11.7% (inactive) |
| O=C1C2C(C(=O)N1c1ccccc1)C1(Br)c3ccccc3C2(Br)C2C(=O)N(c3ccccc3)C(=O)C21 (stereo not given) | 6.3% (inactive) |
| N#Cc1cccc(N2C(=O)c3ccc(C(=O)c4ccc5c(c4)C(=O)N(c4cccc(C#N)c4)C5=O)cc3C2=O)c1 | -16.3% (inactive) |
| CCCCCCCCn1nnnc1N | 21% (inactive) |
| CC(C)CC(NS(=O)(=O)Cc1ccccc1)C(=O)NN (stereo not given) | -13.6% (inactive) |
| CN1CCC/C1=N\c1ncn[nH]1 | -21.1% (inactive) |
